According to the supplement of paper PMC10849652:
Of roughly 7,900 targets only a part is listed; those with a hit were picked by preference. About 0.6% of all pairs of compound and target were hits.

Compound: COC(=O)N[C@@H](C)CNc1nccc(-c2cn(C(C)C)nc2-c2cc(Cl)cc(NS(C)(=O)=O)c2F)n1 [encorafenib]
Assay: log2 fold change, soluble protein after heating vs DMSO (PISA); higher = thermal stabilisation; K562 cells, 10 uM, 30 min; active = over 0.2 and 3.5 SD of the protein, either way, in both replicates (recomputed)
Summary of the method: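 Quantification of soluble protein used TMTpro 16plex LC-MS/MS, with channel sums equalised. Samples were the supernatant after 21,000xg for 90 min of pooled aliquots from K562 cells (2×10^6 cells/mL) treated with 10 μM compound for 30 min, heated for 3 min over 48°C-58°C, and extracted in PBS with 0.5% NP-40 at 4°C. Values, from duplicates, describe thermal stability against control samples on a log2 fold-change scale.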

Sequence of UniProt Q8N8N7 (Q8N8N7 whole entry, looked up): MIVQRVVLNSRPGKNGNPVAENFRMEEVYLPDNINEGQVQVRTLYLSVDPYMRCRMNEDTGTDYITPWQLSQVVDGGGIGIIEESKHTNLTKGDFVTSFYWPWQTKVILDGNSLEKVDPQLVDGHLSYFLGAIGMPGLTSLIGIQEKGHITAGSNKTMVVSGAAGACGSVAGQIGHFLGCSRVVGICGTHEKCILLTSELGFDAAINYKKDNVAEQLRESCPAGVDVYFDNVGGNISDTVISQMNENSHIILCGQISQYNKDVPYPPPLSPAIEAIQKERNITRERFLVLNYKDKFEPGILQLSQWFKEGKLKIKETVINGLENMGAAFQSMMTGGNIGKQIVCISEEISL
Sequence of UniProt O60678 (O60678 whole entry, looked up): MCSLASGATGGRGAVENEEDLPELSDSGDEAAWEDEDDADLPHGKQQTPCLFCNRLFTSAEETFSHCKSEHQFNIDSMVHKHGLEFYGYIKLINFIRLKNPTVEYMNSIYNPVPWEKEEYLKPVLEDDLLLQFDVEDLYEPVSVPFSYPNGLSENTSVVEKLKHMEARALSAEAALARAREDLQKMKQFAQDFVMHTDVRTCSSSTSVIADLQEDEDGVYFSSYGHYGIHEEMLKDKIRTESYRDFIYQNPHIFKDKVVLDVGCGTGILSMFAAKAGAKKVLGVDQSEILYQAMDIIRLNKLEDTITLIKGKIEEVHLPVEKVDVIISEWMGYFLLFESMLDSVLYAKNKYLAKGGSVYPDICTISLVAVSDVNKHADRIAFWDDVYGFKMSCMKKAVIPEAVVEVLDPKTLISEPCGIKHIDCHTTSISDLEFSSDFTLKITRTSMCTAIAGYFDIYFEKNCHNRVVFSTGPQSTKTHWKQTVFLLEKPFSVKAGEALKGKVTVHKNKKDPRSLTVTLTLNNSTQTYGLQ
Sequence of UniProt Q9UG56 (Q9UG56 whole entry, looked up): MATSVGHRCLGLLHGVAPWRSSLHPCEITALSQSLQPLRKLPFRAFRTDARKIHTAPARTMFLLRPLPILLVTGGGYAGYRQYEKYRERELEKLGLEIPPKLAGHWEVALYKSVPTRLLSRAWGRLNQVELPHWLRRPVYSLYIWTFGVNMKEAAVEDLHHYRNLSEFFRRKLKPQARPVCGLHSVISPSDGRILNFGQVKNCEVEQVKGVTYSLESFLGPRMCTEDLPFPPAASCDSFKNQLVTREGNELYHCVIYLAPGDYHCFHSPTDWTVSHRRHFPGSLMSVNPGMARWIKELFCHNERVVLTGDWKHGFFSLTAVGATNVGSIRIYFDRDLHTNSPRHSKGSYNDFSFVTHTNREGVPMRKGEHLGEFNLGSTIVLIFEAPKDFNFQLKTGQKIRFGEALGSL
Sequence of UniProt Q01970 (Q01970 whole entry, looked up): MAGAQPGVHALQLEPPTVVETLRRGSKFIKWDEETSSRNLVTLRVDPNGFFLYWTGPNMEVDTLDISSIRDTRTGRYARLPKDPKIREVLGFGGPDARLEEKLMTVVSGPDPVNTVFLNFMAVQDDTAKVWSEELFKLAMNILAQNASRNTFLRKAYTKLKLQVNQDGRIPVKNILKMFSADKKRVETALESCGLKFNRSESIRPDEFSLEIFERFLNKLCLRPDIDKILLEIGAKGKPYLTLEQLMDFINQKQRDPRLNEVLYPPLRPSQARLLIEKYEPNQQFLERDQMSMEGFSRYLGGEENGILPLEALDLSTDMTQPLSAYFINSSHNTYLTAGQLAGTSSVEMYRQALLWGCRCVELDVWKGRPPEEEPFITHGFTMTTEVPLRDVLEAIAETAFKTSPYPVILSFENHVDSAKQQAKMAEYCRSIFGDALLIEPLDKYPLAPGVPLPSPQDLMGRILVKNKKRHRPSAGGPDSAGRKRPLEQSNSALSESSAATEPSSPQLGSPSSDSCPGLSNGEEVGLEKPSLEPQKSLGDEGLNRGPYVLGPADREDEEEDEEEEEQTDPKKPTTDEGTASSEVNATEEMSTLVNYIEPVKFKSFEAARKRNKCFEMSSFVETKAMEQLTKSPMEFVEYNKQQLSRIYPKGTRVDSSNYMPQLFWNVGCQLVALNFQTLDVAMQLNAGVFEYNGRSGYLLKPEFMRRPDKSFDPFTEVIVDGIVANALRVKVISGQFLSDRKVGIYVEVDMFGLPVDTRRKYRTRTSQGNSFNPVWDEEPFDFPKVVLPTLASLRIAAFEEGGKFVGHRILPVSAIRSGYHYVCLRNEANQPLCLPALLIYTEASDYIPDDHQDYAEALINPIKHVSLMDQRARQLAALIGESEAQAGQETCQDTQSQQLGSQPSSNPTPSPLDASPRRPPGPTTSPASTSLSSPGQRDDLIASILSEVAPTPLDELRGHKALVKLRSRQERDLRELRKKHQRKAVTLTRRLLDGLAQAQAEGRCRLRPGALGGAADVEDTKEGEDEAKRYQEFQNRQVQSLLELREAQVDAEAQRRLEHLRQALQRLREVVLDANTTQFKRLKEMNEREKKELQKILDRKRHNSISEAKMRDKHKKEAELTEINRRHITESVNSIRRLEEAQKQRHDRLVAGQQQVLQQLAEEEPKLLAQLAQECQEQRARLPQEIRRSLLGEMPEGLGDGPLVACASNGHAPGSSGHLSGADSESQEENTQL
Sequence of UniProt O43395 (O43395 whole entry, looked up): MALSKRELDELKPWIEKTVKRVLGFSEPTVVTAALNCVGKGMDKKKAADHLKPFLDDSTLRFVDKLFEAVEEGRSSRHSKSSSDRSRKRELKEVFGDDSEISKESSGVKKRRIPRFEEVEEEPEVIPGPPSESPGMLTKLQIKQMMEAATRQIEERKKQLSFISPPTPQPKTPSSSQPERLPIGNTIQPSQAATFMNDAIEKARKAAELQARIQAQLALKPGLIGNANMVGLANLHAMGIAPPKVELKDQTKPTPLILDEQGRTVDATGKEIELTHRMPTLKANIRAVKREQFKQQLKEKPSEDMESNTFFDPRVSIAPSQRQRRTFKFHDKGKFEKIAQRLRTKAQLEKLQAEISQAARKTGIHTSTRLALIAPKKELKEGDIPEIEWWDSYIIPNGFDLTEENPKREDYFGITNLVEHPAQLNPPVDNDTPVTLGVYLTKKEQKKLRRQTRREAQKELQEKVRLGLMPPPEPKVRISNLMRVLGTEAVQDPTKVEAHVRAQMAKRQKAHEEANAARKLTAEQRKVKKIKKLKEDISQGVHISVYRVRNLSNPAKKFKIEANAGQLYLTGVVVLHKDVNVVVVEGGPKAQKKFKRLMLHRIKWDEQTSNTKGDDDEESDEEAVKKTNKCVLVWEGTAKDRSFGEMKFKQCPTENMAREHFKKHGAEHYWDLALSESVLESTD
Sequence of UniProt P49642 (P49642 whole entry, looked up): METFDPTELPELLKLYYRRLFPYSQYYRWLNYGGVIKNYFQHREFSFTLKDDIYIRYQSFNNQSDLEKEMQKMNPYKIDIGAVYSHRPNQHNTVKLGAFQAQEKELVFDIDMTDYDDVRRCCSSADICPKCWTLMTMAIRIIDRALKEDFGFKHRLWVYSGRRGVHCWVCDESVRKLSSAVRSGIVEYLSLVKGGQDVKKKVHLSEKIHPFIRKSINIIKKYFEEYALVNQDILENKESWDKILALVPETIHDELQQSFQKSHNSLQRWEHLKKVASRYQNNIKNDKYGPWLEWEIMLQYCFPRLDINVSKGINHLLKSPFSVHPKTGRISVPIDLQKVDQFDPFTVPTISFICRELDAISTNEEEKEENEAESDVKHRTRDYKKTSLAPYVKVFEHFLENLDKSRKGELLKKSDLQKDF
Sequence of UniProt O15067 (O15067 whole entry, looked up): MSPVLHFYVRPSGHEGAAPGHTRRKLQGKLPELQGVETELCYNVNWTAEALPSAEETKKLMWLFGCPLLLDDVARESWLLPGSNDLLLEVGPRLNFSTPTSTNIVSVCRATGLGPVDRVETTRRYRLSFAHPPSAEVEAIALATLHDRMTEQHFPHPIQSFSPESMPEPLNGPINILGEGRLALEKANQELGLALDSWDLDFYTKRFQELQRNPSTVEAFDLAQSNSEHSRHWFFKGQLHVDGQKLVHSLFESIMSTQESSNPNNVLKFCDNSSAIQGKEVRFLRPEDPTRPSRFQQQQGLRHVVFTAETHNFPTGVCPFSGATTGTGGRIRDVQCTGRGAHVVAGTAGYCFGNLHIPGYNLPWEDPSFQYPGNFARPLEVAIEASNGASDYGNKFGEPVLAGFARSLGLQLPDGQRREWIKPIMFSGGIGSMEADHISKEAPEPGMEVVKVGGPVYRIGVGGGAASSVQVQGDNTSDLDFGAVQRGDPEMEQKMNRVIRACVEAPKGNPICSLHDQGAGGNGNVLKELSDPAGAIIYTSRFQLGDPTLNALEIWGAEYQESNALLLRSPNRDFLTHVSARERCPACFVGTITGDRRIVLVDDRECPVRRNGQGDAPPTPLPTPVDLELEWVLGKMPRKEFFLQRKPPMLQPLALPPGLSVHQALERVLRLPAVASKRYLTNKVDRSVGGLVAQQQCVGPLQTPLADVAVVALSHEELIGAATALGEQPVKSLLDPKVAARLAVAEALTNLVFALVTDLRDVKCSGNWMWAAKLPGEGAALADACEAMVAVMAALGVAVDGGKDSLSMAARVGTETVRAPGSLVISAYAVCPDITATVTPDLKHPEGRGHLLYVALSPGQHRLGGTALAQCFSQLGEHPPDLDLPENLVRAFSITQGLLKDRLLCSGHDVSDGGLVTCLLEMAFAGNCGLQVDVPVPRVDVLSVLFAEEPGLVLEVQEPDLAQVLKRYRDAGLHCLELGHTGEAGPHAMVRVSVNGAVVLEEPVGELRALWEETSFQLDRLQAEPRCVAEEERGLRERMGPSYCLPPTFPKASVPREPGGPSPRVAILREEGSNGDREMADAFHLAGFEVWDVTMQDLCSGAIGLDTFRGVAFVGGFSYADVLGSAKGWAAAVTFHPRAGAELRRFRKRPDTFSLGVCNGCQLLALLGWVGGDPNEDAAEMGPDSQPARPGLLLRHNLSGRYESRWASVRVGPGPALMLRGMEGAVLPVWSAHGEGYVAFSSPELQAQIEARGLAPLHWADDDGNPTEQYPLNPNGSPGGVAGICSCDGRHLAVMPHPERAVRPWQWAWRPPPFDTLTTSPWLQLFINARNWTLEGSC

log2 fold change, inactive:
PYGB (UniProt P11216) 0.024, PLCB3 (UniProt Q01970) 0.004, POLR2M (UniProt P0CAP2) 0.092, PEX16 isoform 2 (UniProt Q9Y5Y5) 0.001, PTPA (UniProt A6PVN8) 0.077, PARN (UniProt O95453) 0.04, PKM (UniProt P14618) -0.01, PRIM1 (UniProt P49642) 0.153, PCK2 (UniProt Q16822) -0.007, POLR2G (UniProt P62487) -0.016, PTDSS1 (UniProt P48651) 0.224, PHKA2 (UniProt P46019) -0.022, PISD (UniProt Q9UG56) 0.063, PIP4P1 isoform 2 (UniProt Q86T03) -0.027, PGGT1B (UniProt P53609) 0.013, PCLAF (UniProt Q15004) -0.046, POLR3K (UniProt Q9Y2Y1) -0.019, POLR2K (UniProt P53803) -0.174, PCBP1 (UniProt Q15365) 0.052, PCNT (UniProt O95613) 0.037, PTGR2 (UniProt Q8N8N7) -0.107, PLIN2 (UniProt Q99541) 0.002, PDCD6 (UniProt O75340) 0.002, PYGL (UniProt P06737) 0.037, POTEI (UniProt P0CG38) -0.007, POLR1A (UniProt O95602) -0.015, POMP (UniProt Q9Y244) -0.071, PPP2R5E (UniProt Q16537) 0.021, PSMA3 (UniProt P25788) 0.034, PRPF3 (UniProt O43395) 0.171, PNPLA8 (UniProt Q9NP80) 0.026, PRMT3 (UniProt O60678) 0.061, PRIM2 (UniProt P49643) 0.052, PFAS (UniProt O15067) 0.011, PARL (UniProt Q9H300) 0.029, PDPK1 (UniProt O15530) 0.041, PTPA (UniProt Q15257) 0.012
